Assay results from PubChem BioAssay AID686978 (National Center for Advancing Translational Sciences (NCATS), 2013).
Values joined by “and” are separate entries in the source; they are usually repeats but may differ in a detail not shown here. Identical values can stand only once. Screen size: about 420,000 compounds; about 64,000 (15%) were called active. Not shown: some 27% with an inconclusive outcome. Only a sample is shown. A number with no mark means an inactive call. Calls come from the whole dose curve; as a rule, active = well fitted inhibition curve with a large enough effect; inconclusive = small, poorly fitted or top-dose-only effect; inactive = flat fitted curve, though single readings scatter.

Experiment: qHTS for Inhibitors of human tyrosyl-DNA phosphodiesterase 1 (TDP1): qHTS in cells in absence of CPT; note: nearly all actives have a fitted effect of over 55% in size
Conditions: DT40 Tdp1-/- hTDP1 cells, no CPT, ATP luminescence, 48 h; activity change, negative = growth inhibition: at 46.2 µM (top of the series)
How it was run: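 No-CPT arm: Tdp1-/-;hTDP1 DT40 cells (400/well) plus compounds, incubated ≥48 hr at 37 °C. Readout CellTiter-Glo luminescence.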
% is set by controls: 0 for no effect and ±100 for the full control effect; potency is the fitted concentration of half-maximal effect.

Row | Structure (SMILES) | Potency | activity change, negative = growth inhibition [%]
1 | O=C(CN1CCCSc2ccccc21)N1CCN(S(=O)(=O)c2ccccc2)CC1 |  | -21.5
2 | Cc1ccc(C)c(C(=O)N2CCC(n3nccc3NC(=O)C3CC3)CC2)c1 |  | -4.33
3 | CCOC(=O)N1CCC(=NNC(N)=O)CC1 |  | -10.4
4 | Cc1nnc(SCC(=O)N(C(C)C)C(C)C)nc1C |  | 2.84
5 | CCCCN1C(=S)NC[C@@H]1C(C)CC (some centres undefined) |  | -7.9
6 | Cc1cc(=O)oc2c3c(cc(OCC(=O)NCc4ccccn4)c12)OC(C)(C)CC3 | 25.9 µM (active) | 
7 | CC(=O)c1ccc(NC(=S)N(Cc2ccccc2)C(C)C2CC2)cc1 (centres undefined) |  | -18.9
8 | Cc1nnc(SCC(=O)N2CCN(c3ccccc3)CC2)n1-c1ccccc1 |  | -7.19
9 | COc1ccc(C(=O)COC(=O)Cn2cnc3c2c(=O)n(C)c(=O)n3C)c(OC)c1 |  | 5.14
10 | Cc1cccc(-n2ncc(C(=O)N3CCC(C)CC3)c2C2CCN(C(=O)OC(C)(C)C)CC2)c1 |  | -5.88
11 | Cc1ccc(C)c(NC2=NCC(=O)N2c2ccc3c(c2)OCCO3)c1 |  | -0.0277
12 | CCOC(=O)CN/C=C(\C#N)c1ccc(F)cc1 |  | 8.78
13 | Cc1ccc(NC(=O)CCNS(=O)(=O)c2ccc3c(c2)oc(=O)n3C)cc1C |  | -11.2
14 | COc1ccc(CCN(C)C(=O)C2CCCN(Cc3ccc(OC)c(OC)c3)C2)cc1OC (centres undefined) |  | -13.7
15 | O=C(CCN1C(=O)C2C3CCC(C3)C2C1=O)Nc1ccc(Cl)cc1Cl (centres undefined) |  | -25.1
16 | Cc1ccc(NC(=O)C2CCCN2S(=O)(=O)c2cccc3cccnc23)c(C)c1 (centres undefined) | 18.4 µM (active) and 16.4 µM (active) | 
17 | O=c1[nH]n(-c2ccc([N+](=O)[O-])cc2)c(=O)c2ccccc12 |  | 0.976
18 | O=C(Nc1cccc(Cc2ccccc2)c1)Nc1ccc2nc([C@@H]3O[C@H](CO)[C@@H](O)[C@H](O)[C@H]3O)[nH]c2c1 |  | -1.67
19 | CCOC(=O)C1(Cc2cccc(OC)c2)CCN(C(C)COC)CC1 (centres undefined) |  | -60.7
20 | Cn1c(SCC(=O)N2CCCCC2)nc2c(c1=O)SCC2 |  | 4.08
21 | CCOc1cc(C(=S)N2CCOCC2)ccc1OS(=O)(=O)c1ccc(Br)cc1 | 20.6 µM (active) | 
22 | Cc1noc(C)c1/C=N/Nc1ccc2ccccc2n1 |  | 7.72
23 | Cc1ccn(CC(=O)N2N=C(C(F)F)CC2(O)C(F)F)n1 (centres undefined) |  | -0.589
24 | Cc1cc2nc(NC(=O)c3ccc(S(=O)(=O)N4CCOCC4)cc3)sc2cc1C |  | 2.39
25 | CC(C)CC(NS(=O)(=O)c1ccc2c(c1)oc(=O)n2C)C(=O)NCc1ccccc1Cl (centres undefined) |  | -11.8
26 | Cc1ccccc1NC(=O)CSC(=O)c1ccccc1 |  | -114

Row | Structure (SMILES) | Potency | activity change, negative = growth inhibition [%]
27 | Cc1ccc(NC(=O)CCCNC(=O)c2ccc(Cl)cc2)cc1S(=O)(=O)N1CCOCC1 |  | -18.1
28 | COc1ccccc1/C=C1\SC(=O)N(CCC(=O)N(C)C2CCS(=O)(=O)C2)C1=O (centres undefined) |  | -17.3
29 | CCOC(=O)c1c(NC(=O)c2ccc(S(=O)(=O)N(C)CC3CCCO3)cc2)sc2c1CC(C)(C)NC2(C)C (centres undefined) |  | -27.4
30 | CCCC[C@@H]1CN=C(N)N1CCc1cc(C(F)(F)F)cc(C(F)(F)F)c1 | 1.3 µM (active) | 
31 | O=C(CN1C(=O)NC2(CCCCC2)C1=O)N1CCN(C(=O)c2cccs2)CC1 |  | -3.5
32 | C=CCOC(=O)c1ccccc1C(=O)OCC=C |  | -12.2
33 | O=C(CN(C(=O)c1csnn1)c1cccc(F)c1)NCc1ccc(F)cc1 |  | -2.72
34 | COc1cccc(N2CCN(C(=O)CCCCCn3c(=O)[nH]c4ccccc4c3=O)CC2)c1 | 20.6 µM (active) | 
35 | CS(=O)(=O)N(CC(=O)NC1CCCC1)Cc1ccc(F)cc1 |  | -6.2
36 | CC(=O)Nc1ccc(C(=O)Nc2nc(-c3cc(C)n(Cc4ccccc4)c3C)cs2)cc1 | 14.6 µM (active) | 
37 | C=CCn1c(SCC(=O)NC(=O)Cc2ccccc2)nc2ccccc2c1=O |  | 1.77
38 | CCC1CCCCN1CCCNC(=O)C1CCC(Cn2c(=O)[nH]c3ccccc3c2=O)CC1 (centres undefined) |  | 4.53
39 | CC(=O)c1ccc(N2CCN(CC(=O)Nc3ccccc3N3CCOCC3)CC2)cc1 | 10.3 µM (active) | 
40 | Cc1cccc(N2O[C@H]3C=CC2CCCC3)n1 |  | -3.14
41 | O=C(COC(=O)/C=C/c1nc2ccccc2s1)Nc1ccccc1Oc1ccccc1 |  | -27
42 | c1ccc(C2CNCc3c2ccc2ccccc32)cc1 (centres undefined) | 16.4 µM (active) | 
43 | CC1(C)CC(CC(=O)O)C(=O)O1 (centres undefined) |  | -5.69
44 | O=C(NNC(=O)C1CCC1)c1ccccc1 |  | 5.31
45 | COc1ccccc1N1CCN(CC(=O)NCCc2ccc(S(N)(=O)=O)cc2)CC1 |  | -1.08
46 | O=C(C1CC(=O)N(C2CCCCC2)C1)N1CCN(c2ccccc2)CC1 (centres undefined) |  | -17.8
47 | C=CCn1c(CNC(=O)c2ccco2)nnc1SCC(=O)c1ccc(OC)cc1 |  | -17.9
48 | NC(=O)c1ncn([C@@H]2O[C@H](CN=C3NS(=O)(=O)c4ccccc43)[C@@H](O)[C@H]2O)n1 |  | 2.67
49 | CCOC(=O)c1sc(-c2cccc([N+](=O)[O-])c2)cc1N |  | -5.43
50 | O=C(CSc1ccccn1)N1CCN(S(=O)(=O)c2ccc(Cl)cc2)CC1 |  | -22.9
51 | COC(=O)c1ccc(COc2ccc(/C=N/NC(=O)C(=O)Nc3ccc(OC)cc3)cc2OC)o1 |  | -23.3
52 | Cc1ccc(C)c(NC(=O)COC(=O)Cn2c(C)csc2=O)c1 |  | -18.8

Row | Structure (SMILES) | Potency | activity change, negative = growth inhibition [%]
53 | CCC(C(=O)Nc1ccc2c(c1)OCCO2)c1ccccc1 (centres undefined) |  | -21
54 | O=C(N[C@@H](Cc1ccccc1)C(=O)OCc1ccccc1)c1nc[nH]c1C(=O)NC1CCNCC1 |  | 0.388
55 | O=C(COc1cccc2c1CCNC2=O)NC1CCCCC1 |  | 11.4
56 | CC(=O)NS(=O)(=O)c1ccc(NC(=O)C2C3C=CC(C3)C2C(=O)O)cc1 (centres undefined) |  | 0.129
57 | O=C1c2ccccc2C(=O)N1CCc1nn[nH]n1 |  | -5.45
58 | CC(=O)Nc1nc2ccccc2n1Cc1ccc(C)cc1 | 13 µM (active) | 
59 | O=C(O)C1CC(=O)N(Cc2cccnc2)C1 (centres undefined) |  | -0.56
60 | CNc1nc(Nc2ccc(C)c(Cl)c2)nc(N)c1[N+](=O)[O-] | 6.51 µM (active) | 
61 | Cc1cn(C)c(=O)n(C)c1=O |  | 12.7
62 | CC(C)CNC(=O)C(=O)NCC(c1ccc2c(c1)OCO2)N1CCOCC1 (centres undefined) |  | -1.74
63 | CCOc1ccccc1/C=c1\sc2nc(-c3ccco3)nn2c1=O |  | -27.5
64 | Cc1cccc(N2CCN(C(=O)c3ccc(Nc4nc5ccccc5n5nnnc45)cc3)CC2)c1C |  | -10.5
65 | CCCCc1ccc(S(=O)(=O)NC(=O)C2(C)CCN2C(=O)c2c(C)noc2C)cc1 (centres undefined) |  | -11.2
66 | CCCCc1nnc(NC(=O)CSc2nc(C)cc(=O)[nH]2)s1 |  | -10.6
67 | O=C(O)CCCCOn1ccnc1 |  | -5.4
68 | COc1ccc(C)cc1S(=O)(=O)Nc1cc2c3c(c1)CCC(=O)N3CCC2 |  | -20.7
69 | Cn1c(=O)c(=O)n(C)c2cc(S(=O)(=O)CCC(=O)N3CCCCC3)ccc21 |  | -4.15
70 | CCn1c(/C=C/Nc2ccccc2)[n+](CC)c2ccc(C(=O)OCC(F)(F)F)cc21 | 14.6 µM (active) | 
71 | CCc1noc(C)c1C(=O)N1CCN(S(=O)(=O)c2cccc(C(F)(F)F)c2)CC1 |  | -1.34
72 | COc1ccc(/C=C(/NC(=O)c2ccco2)C(=O)Nc2ccc(C(C)=O)cc2)cc1 |  | -8.62
73 | Cc1cc(C(=O)N2CCC(C(=O)O)CC2)c(C(F)(F)F)o1 |  | 5.7
74 | CC(=O)Nc1ccc(NC(=O)CS(=O)(=O)c2cn(CC(=O)N3CCCCC3)c3ccccc23)cc1 |  | -5.42
75 | Cc1cnc(NC(=O)CSc2nnc(C)s2)s1 |  | 7.27
76 | COc1cc(OC)c(NS(=O)(=O)c2cn(C)cn2)cc1Cl |  | 8.31
77 | Cc1ccc(CNS(=O)(=O)CCNC(=O)c2ccccc2)cc1 |  | -5.2
78 | COc1ccc(-c2nc(Cn3c(=O)cc(C)c4c(C)nn(-c5ccccc5)c43)c(C)o2)c(OC)c1 | 20.6 µM (active) | 

Row | Structure (SMILES) | Potency | activity change, negative = growth inhibition [%]
79 | COc1ccc(OCc2cccc(C(=O)N3CCCC3)c2)cc1 |  | -22.2
80 | O=C(CSc1ccccc1)Nc1nnc(/C=C/c2ccccc2)s1 |  | -20.1
81 | CN(C)c1ccnc2sc(C(=O)c3ccccc3)c(N)c12 |  | -0.214
82 | COc1ccc(COCC(O)CN2CCC(C(N)=O)CC2)cc1 (centres undefined) |  | -4.64
83 | Cc1ccccc1-n1nc(C)c2c1N=C1C(Cl)=CC(Cl)=CN1C2c1ccc(C(=O)O)cc1 (centres undefined) |  | 14.2
84 | O=C(C1CCCO1)N1CCC(c2nc3ccccc3[nH]2)CC1 (centres undefined) |  | -4.09
85 | CSc1nccc(NC(=O)c2ccc(C(C)(C)C)cc2)n1 | 7.31 µM (active) | 
86 | CC(NC(=O)COC(=O)Cn1cc(C(F)(F)F)ccc1=O)c1ccccc1 (centres undefined) |  | 3.95
87 | CNC(=O)c1ccsc1NC(=O)c1ccc(S(=O)(=O)N2CCc3ccccc32)cc1 | 18.4 µM (active) | 
88 | CN(C(=O)c1cccc(NC(=O)Cc2cccc(NC(=O)C3CCCN(C(=O)C4CC4)C3)c2)c1)C1CCC1 (centres undefined) |  | -29.4
89 | N#C/C(=C(\O)C(F)(F)F)c1nnc2n1CCCCC2 |  | -0.657
90 | CCN1CCN(C(=O)CCN2C(=O)c3ccccc3C2=O)CC1 |  | 6.03
91 | COc1ccc(N2C(=O)C(O)C2c2ccc(C)cc2)cc1 (centres undefined) |  | -27
92 | CC1C(=O)NC(=O)C1c1ccccc1 (centres undefined) |  | 22.4
93 | COc1cccc(NC(=S)N(Cc2ccc(C)cc2)Cc2ccccn2)c1 |  | -29.4
94 | COc1ccc(NC(=S)NC2CCS(=O)(=O)C2)cc1 (centres undefined) |  | 8.41
95 | CCN1CCN(C(=O)C2CCCN(S(=O)(=O)c3ccc(OC)c(OC)c3)C2)CC1 (centres undefined) |  | -26.3
96 | COc1ccc(CNC(=O)c2ccc(NC(=O)N3CC4CCCN4c4ccccc43)cc2)cc1 (centres undefined) | 20.6 µM (active) | 
97 | COc1cccc(NC(=O)COc2cc(C)cc3oc(=O)cc(C)c23)c1 |  | 10.1
98 | CC(C)NC(=O)N1CCC2(CC1)CCN(C(=O)c1cccn1C)CC2 |  | -14.2
99 | CC1(C(=O)Nc2ccc3c(c2)OCCO3)CN(S(C)(=O)=O)CC(=O)N1Cc1cccc(F)c1 (centres undefined) |  | -7.77
100 | O=C(c1ccc(CS(=O)Cc2ccccc2Cl)o1)N1CCN(c2ccccc2)CC1 (centres undefined) | 20.6 µM (active) | 
101 | O=C(c1cccc(Br)c1)N1CCN(Cc2cc(=O)n3nc(-c4ccccc4)sc3n2)CC1 |  | 3.37
102 | CCC(=O)c1ccc(OC(=O)/C=C/c2cc(OC)c(OC)c(OC)c2)cc1 |  | 1.7
103 | C[C@@H](NC(=O)OC(C)(C)C)c1nnc(S(=O)(=O)Cc2ccccc2)o1 | 1.03 µM (active) | 
104 | Cc1ccccc1CN1C[C@@H]2C[C@@H](c3ccc4nsnc4c3)N3CCC[C@@]23C1=O | 20.6 µM (active) | 
